Only some compounds are listed: those with a hit (about 1.3% of all), similar ones and a draw of the others.
FID counter: counter-screen for HCV NS3 helicase inhibitors: DNA intercalator displacement; DNA fluorescent intercalator displacement, fluorescence; inhibition, % at 7.9 µM; actives 0.17% (n = 290,000); AID 1845; in the data active means inhibition above about 37%;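 further: 0% = vehicle and 100% = reference compound; higher means more ethidium bromide displaced from hairpin DNA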
RAD52 inh: blocks human RAD52 DNA annealing; recombinant RAD52 DNA annealing, FRET fluorescence; inhibition, % at 18.7 µM; actives 0.46% (n = 360,000);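 active means every replicate showing at least 50% inhibition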
PREPL inhibitor: inhibits the human prolyl oligopeptidase-like enzyme; actives 0.68% (n = 320,000); Q4J6C6; recombinant PREPL, fluorescence polarization activity-based probe; inhibition, % at 5.96 µM;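 further: 0% = enzyme with DMSO and 100% = wells lacking enzyme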
UBC13 polyUb: human UBC13 polyubiquitination inhibition; P61088; UBC13 polyubiquitin chain formation, TR-FRET; inhibition, % at 20 µM; actives 0.47% (n = 330,000); in the data active means inhibition above about 45%, passing the limit was not always enough
Target sequence (P61088 whole entry, looked up): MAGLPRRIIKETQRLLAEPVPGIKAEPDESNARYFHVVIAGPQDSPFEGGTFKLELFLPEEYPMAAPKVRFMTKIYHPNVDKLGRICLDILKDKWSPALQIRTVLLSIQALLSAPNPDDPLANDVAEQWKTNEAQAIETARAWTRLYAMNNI
RAD54 branch: inhibitors of human RAD54 branch migration. RAD54 Holliday junction branch migration, FAM/BHQ fluorescence. inhibition, % at 10.4 µM. actives 0.14% (n = 360,000);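 active means mean normalized replicate activity at least 40 and at least half of replicates scoring 40 or more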;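 further: 0% = median of neutral control wells and 100% = median of positive control wells; inhibitors cause a drop in the FAM fluorescence signal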
MIN6 prolif: MIN6 beta-cell proliferation induction | MIN6 cells proliferation, ATPlite luminescence, 48 h; cells starved in 0.2% serum; 100% = growth in 10% serum | proliferation, % at 10 µM | actives 0.29% (n = 330,000) | AID 2380;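 active means compounds whose signal lies at least 3.5 SD above the mean of all wells on their plate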;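 further: 0% = DMSO-treated cells in low-serum medium and 100% = 10% serum control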
PREPL inh cf: confirmation of human PREPL enzyme inhibitors | shares compounds with PREPL inhibitor | recombinant PREPL, fluorescence polarization activity probe | inhibition, % at 5.96 µM | actives 67% (n = 2,000) | AID 2803;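 further: 0% = protein with DMSO and 100% = wells lacking protein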
An asterisk follows results filed as active; / = no result shown. Unless noted, no stated cut-off is given here; in the data, active means inhibition above about 43%; inactive means the rest.

SMILES | FID counter | RAD52 inh | PREPL inhibitor | UBC13 polyUb | RAD54 branch | MIN6 prolif | PREPL inh cf
CCC(C)(C(=O)NC1CCCC1)N(Cc1ccco1)C(=O)c1ccccn1 (stereo not given) | -13 | / | -4 | 0 | 3 | 4 | /
O=C(NCC[C@H]1CC[C@H](NS(=O)(=O)c2cccc(F)c2)[C@@H](CO)O1)Nc1cc(F)ccc1F | / | 16 | / | / | -6 | / | /
Clc1cccc(-c2ccc(C3Nc4cccc5cccc(c45)N3)o2)c1 | / | / | 49* | -55 | 4 | -6 | 61*
O=C(NCCc1c[nH]c2ccccc12)C(=O)NCC(c1ccco1)N1CCN(c2ccccc2)CC1 (stereo not given) | -2 | / | 46* | 2 | / | 0 | 33
Cc1nc2nc(SCC(=O)NCCCN3CCCCCC3)nn2c(C)c1Cc1ccccc1 | 3 | -14 | 43* | 36 | -15 | 1 | 37
COCC(=O)N1[C@H](CO)[C@H]2c3ccccc3N(C(=O)c3cccc(OC)c3)C[C@H]21 | / | 6 | / | / | -32 | / | /
O=C(C[C@@H]1C=C[C@@H](NC(=O)C2CC2)[C@@H](CO)O1)NCCc1cscn1 | / | 3 | / | / | / | / | /
O=C(CCn1ccc2ccccc21)Nc1ccc(N2CCOCC2)cc1 | -8 | / | 45* | 1 | 15 | 0 | 38
COc1ccc(NC(=O)N(C)C[C@@H]2Oc3c(NC(=O)CCCCCC(=O)Nc4ccccc4N)cccc3C(=O)N([C@H](C)CO)C[C@H]2C)cc1 | / | 2 | / | / | / | / | /
CCOC(=O)c1cnc(-n2nc(C)cc2C)nc1NCCc1ccccc1 | -21 | / | 58* | 3 | -3 | -6 | 54*
CCNC(=O)/C(C#N)=C/c1c(N2CCN(c3ccc(OC)cc3)CC2)nc2c(C)cccn2c1=O | -36 | 0 | 55* | 0 | 0 | -2 | 49*
O=C(Nc1ccc(N2CCOCC2)cc1)c1cccc2ccccc12 | -20 | -18 | 2 | 6 | -2 | 4 | /
CC(C)CCNC(=O)C(c1ccco1)N(Cc1ccccc1)C(=O)c1snc(C(N)=O)c1N (stereo not given) | -39 | -47 | -2 | 32 | -17 | -2 | /
CC(C)NC(=O)N(C)C[C@H]1Oc2ccc(NC(=O)c3ccncc3)cc2C(=O)N([C@@H](C)CO)C[C@H]1C | / | 4 | / | / | -2 | / | /
C=C1c2cccc(O)c2C(=O)C2C(=O)[C@]3(O)C(=O)C(C(N)=O)C(=O)[C@@H](N(C)C)[C@@H]3[C@@H](O)[C@H]12 (stereo not given in full) | / | 7 | 62* | 41 | -1 | 0 | 2
CCc1ccc(-c2csc(NC(=O)C3=NN(c4ccccc4)C(=O)CC3)n2)cc1 | -11 | / | 44* | -17 | / | -5 | 37
COc1cc(/C=N\NC(=O)OC(C)(C)C)ccc1OC(=O)c1ccco1 | -27 | -2 | 10 | -1 | / | -3 | /
COc1cccc2[nH]c3c(N4CCN(Cc5ccc6c(c5)OCO6)CC4)ncnc3c12 | -1 | / | 73* | 15 | / | -1 | 60*
COc1ccccc1CNC(=O)C[C@@H]1CC[C@@H]2[C@H](COC[C@@H](O)CN2C(=O)Nc2ccc(Cl)cc2)O1 | / | 1 | / | / | 3 | / | /
C[C@H](CO)N1C[C@H](C)[C@@H](CN(C)C(=O)NC2CCCC2)Oc2cc(-c3cncnc3)ccc2S1(=O)=O | / | 3 | / | / | 4 | / | /
CN(C)c1ccc(NC(=O)c2ccc(Cn3cc([N+](=O)[O-])cn3)cc2)cc1 | 1 | -9 | 48* | -14 | 8 | -3 | 57*
CC(=O)N1CCN(c2ccc(NCc3ccc(C)s3)cc2)CC1 | -11 | 5 | 54* | 2 | 4 | -2 | 34
N#Cc1ccc(NC(=S)NC(=O)C2CCCCC2)cc1 | / | -26 | 7 | 0 | 13 | -5 | /
O=C(O)/C=C\C(=O)Nc1ccc(N2CCN(c3ccc(F)cc3)CC2)cc1 | -9 | -6 | 51* | 1 | -1 | -3 | 25
O=C(C1CCCN(S(=O)(=O)c2cccc3nonc23)C1)N1CCN(c2ccccc2Cl)CC1 (stereo not given) | -3 | / | 47* | -13 | 0 | -2 | 35
Cn1c(-c2c(N)n(CCCc3ccccc3)c3nc4ccccc4nc23)nc2ccccc21 | -2 | -16 | / | / | 7 | / | /
C[C@H]1CN([C@@H](C)CO)C(=O)c2ccccc2-c2ccccc2CO[C@H]1CN(C)Cc1ccc(C(F)(F)F)cc1 | / | -1 | / | / | / | / | /
COc1ccc(C(=O)c2coc3ccc(O)c(CN4CCOCC4)c23)cc1 | 3 | -13 | 53* | 4 | 14 | 1 | 57*
COc1ccc(NC(=O)Nc2ccc3c(c2)C(=O)N(C)C[C@@H](OC)[C@@H](C)CN[C@H](C)CO3)cc1 | / | / | / | / | 9 | / | /
